Compound activity as filed in PubChem BioAssay.
Most compounds without a hit are left out; they make up all but 2.2% or so of the library.
JMJD2C inh: inhibitors of GASC-1 histone demethylase, primary screen, biochemical, fluorescence, DELFIA europium. Lysine-specific demethylase 4C (Homo sapiens), Q9H3R0. GST-JMJD2C(1-420) H3K9me3 demethylation. inhibition, % at 2.35 µM. 330,000 tested, 0.069% active;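 active means more than half of a compound's replicate wells show inhibition beyond 50%, single wells judged on their own value; inconclusive means some, but no more than half, of replicates pass 50% inhibition; inactive means no replicate passes 50% inhibition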;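 further: signal counts dimethyl H3K9 product captured on neutravidin plate; 0% = median of DMSO wells and 100% = 0.3 times that DMSO median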
HTR2A ag: mouse Htr2a agonists via beta-arrestin recruitment, primary screen, cell-based, luminescence | 5-hydroxytryptamine receptor 2A (Mus musculus), P35363 | CHO-K1 mHTR2A beta-arrestin complementation; percent of 30 µM serotonin response | activation, % at 7.6 µM | 360,000 tested, 0.66% active | AID 624169, 2012;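 active means activation above a run cutoff, the mean activation of all tested compounds plus 3 SD, cut at about 14% in these data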;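 further: 0% = plate median of compound wells and 100% = 30 µM serotonin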
Target sequence (P35363 whole entry, looked up): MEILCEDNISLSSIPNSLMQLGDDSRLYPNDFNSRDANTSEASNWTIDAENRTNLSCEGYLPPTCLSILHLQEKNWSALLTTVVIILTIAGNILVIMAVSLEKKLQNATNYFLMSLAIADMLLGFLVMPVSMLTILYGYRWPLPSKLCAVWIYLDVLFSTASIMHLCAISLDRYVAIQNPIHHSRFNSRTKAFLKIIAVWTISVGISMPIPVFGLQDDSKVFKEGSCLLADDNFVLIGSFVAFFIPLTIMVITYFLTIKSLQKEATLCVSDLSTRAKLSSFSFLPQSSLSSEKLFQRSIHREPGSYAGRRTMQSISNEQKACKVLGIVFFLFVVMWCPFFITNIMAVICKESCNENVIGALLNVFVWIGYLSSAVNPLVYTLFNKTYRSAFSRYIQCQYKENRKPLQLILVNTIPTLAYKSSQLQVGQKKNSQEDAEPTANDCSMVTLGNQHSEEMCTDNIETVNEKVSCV
Granule exo inh: LAMP-1 surface exposure blockers, TALL-104 cells – cell-based, flow cytometry, MLPCN library, primary screen. inhibition, % at 10 µM. TALL-104 LAMP-1 surface exposure; cells stimulated with thapsigargin and PMA. 360,000 tested, 0.66% active. AID 651702, 2012;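 active means inhibition above about 55%, limit read from the data; inconclusive means no clear call, values can overlap the other calls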
V-ATPase pH: regulators of yeast V-ATPase proton pumping, primary screen, pHLuorin cytosolic pH fluorescence; S. cerevisiae; response, % at 10 µM; 350,000 tested, 0.37% active; AID 504577, 2011; in the data active means response mostly above about 7.3%, no sharp cut-off; inactive means mostly below about 5.4%; further: actives read high
MEX-5 binding: MEX-5 zinc finger RNA-binding disruptors – biochemical, C. elegans, fluorescence polarization, MLPCN library, primary screen | Zinc finger protein mex-5 (Caenorhabditis elegans), Q9XUB2 | MEX-5/FITC-TCR2 RNA binding; hits give low values | activity score (negative = inhibition of binding), % at 10 µM | 300,000 tested, 0.38% active;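 active means inhibition past about -25% in most replicates, and total fluorescence under double the plate's negative control median, limit read from the data; inconclusive means replicates evenly split on the limit, or fluorescence at least double controls; inactive means too little inhibition in most replicates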;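 further: 0% = DMSO and -100% = 5 µM competing unlabeled TCR2 RNA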
VLA-4 inh: inhibition in human VLA-4 binding assay, primary screen, VLA-4 allosteric modulator project, MLPCN library, flow cytometry, VLA-4 expressing cells | ligand binding flow cytometry | inhibition, % (about 7 µM as worked out from the volumes in the protocol) | 330,000 tested, 0.2% active; in the data active means inhibition above about 50%
MOR ag counter: OPRM1 agonists via beta-arrestin recruitment, confirmation, counter-screen for mouse HTR2A agonist project, cell-based, luminescence, single concentration | shares compounds with HTR2A ag | U2OS OPRM1 beta-arrestin PathHunter; DMSO 0%, DAMGO 9.3 µM 100% | activation, % at 9.3 µM | 2,300 tested, 5.3% active | AID 624380, 2012;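 active means mean activation above the mean of DMSO-only wells plus 3 SD, cut at about 0.5% in these data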
HTR2A ag conf: mouse HTR2A agonists, beta-arrestin recruitment, confirmation, cell-based, luminescence, CHO-K1 PathHunter, triplicate; AID 624381, 2012; activation, % at 7.6 µM; DMSO 0%, 30 µM serotonin 100%; 2,300 tested, 19% active; shares compounds with HTR2A ag;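 active means mean activation across triplicates above the hit threshold derived in the original primary screen, cut at about 15% in these data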
Granule exo CP1: inhibitors of lytic granule exocytosis, confirmation, TALL-104 cells, flow cytometry, Cherry Pick01 | AID 651954, 2012 | shares compounds with Granule exo inh | 1,500 tested, 11% active | LAMP-1 externalization; stimulated with PMA plus thapsigargin | inhibition, % at 10 µM; in the data active means inhibition above about 60%;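 further: 0% = stimulated vehicle wells and 100% = unstimulated wells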
* hit, by the source's call; ? = inconclusive; · = no result given.

SMILES	JMJD2C inh	HTR2A ag	Granule exo inh	V-ATPase pH	MEX-5 binding	VLA-4 inh	Granule exo CP1	others
CCOC(=O)[C@]12Cc3ccccc3[C@H]1N(C)C(=O)c1cc(OC)ccc12	·	-2	-7	·	·	·	·
CCOC(=O)[C@]12Cc3cc(C)ccc3[C@H]1N(CCC(=O)OC)C(=O)c1cc(OC)ccc12	·	-2	37	·	·	·	·
O=[N+]([O-])[N-][n+]1cnn(Cc2ccccc2)c1	4	-1	1	7	0	16	·
C=CCN1CCc2cccc3c2[C@H]1Cc1ccc(O)c(O)c1-3	1	55*	84*	3	-4	-4	27	MOR ag counter=1.2*;HTR2A ag conf=167*
COc1ccc(Cn2c(N)c(C(=O)NCc3ccco3)c3nc4ccccc4nc32)cc1	4	-6	59*	4	2	-25	18
CCC(C)N1C(=O)NC(=O)C2(Cc3c(ccc4ccccc34)N(C)C2)C1=O (configuration not stated)	-27	10	60*	-3	0	-11	-11
CN1C2CCC1CC(OC(=O)c1cccc(O)c1)C2 (configuration not stated)	·	-5	-2	6	·	·	·
CCOC(=O)[C@]12Cc3cc(C)ccc3[C@H]1N(C1CCCCC1)C(=O)c1cc(OC)ccc12	·	3	84*	·	·	·	4
CCOc1ccc(N)cc1	·	-2	101*	0	·	·	-12
CC1(CCO)C(=O)NC(=S)NC1=O	·	-1	7	4	·	·	·
CC(OC(=O)c1cn(C)c2ccccc12)C(=O)N1CCCC1 (configuration not stated)	1	4	15	8	·	9	·
Cc1cccc(C)c1-n1nnnc1C(CCc1ccccc1)N1CCC(n2c(=O)[nH]c3ccccc32)CC1 (configuration not stated)	·	-4	91*	·	·	·	95*
COc1ccc(-n2c(/C=C/c3ccc(O)c(OC)c3)nc3ccccc3c2=O)cc1	-27	4	58*	2	2	-229	-4
CCCC(=O)NC(Oc1ccccc1Cl)C(Cl)(Cl)Cl (configuration not stated)	-2	-2	-2	0	3	-2	·
COC/C=C1\CN2C3C[C@@H]1[C@H]1COC4=Nc5cc(OC)c(OC)c(OC)c5[C@@]43C[C@@H]12	5	0	0	1	0	40	·
CCOC(=O)[C@]12Cc3cc(OC)ccc3[C@H]1N(C1CCCCC1)C(=O)c1cc(OC)ccc12	·	7	64*	·	·	·	0
COc1ccc(Br)cc1CNCCc1ccc2c(c1)OCO2	3	-5	59*	3	0	6	-4
O=C1N[C@@H](Cc2ccccc2)C(=O)N2[C@H]1C[C@H]1c3ccccc3N(OOSc3ccccc3)[C@H]12	18	-2	-3	-2	3	1	·
O=c1[nH]c(=S)n(Cc2ccc(F)cc2)c(O)c1C=NCC1CCCO1 (configuration not stated)	2	-3	1	-5	3	-14	·
COC(=O)C1=C(c2cccc(OCc3ccccc3)c2)C[C@@H]2CC[C@H]1N2C(=O)NCCCOC(C)C	-5	-3	98*	-1	·	-2	-4
COc1ccc2c(c1)CC1(CN2C)C(=O)NC(=O)N(CCc2ccccc2)C1=O (configuration not stated)	?	0	0	2	-2	2	·
CN1C2CCC1CC(OC(=O)c1ccc([N+](=O)[O-])cc1)C2 (configuration not stated)	-13	4	-2	0	0	12	·
O=C(Oc1ccc([N+](=O)[O-])cc1)N1CCC(N2CCCCC2)CC1	-4	-1	-10	0	-1	5	·
